The values below come from PubChem BioAssay AID588352 (The Scripps Research Institute Molecular Screening Center, 2011).

Screen size: about 360,000 compounds; about 620 (0.17%) were called active. This is one part of a sample in which actives are shown more often than they occur. Values without a mark were called inactive.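 Rule for the calls: active = inhibition above a per-campaign cutoff, the mean of all compounds plus 3 SD (cut at about 60% in these data); inactive = the rest.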

The target in the test is Nuclear receptor coactivator 3 (Homo sapiens) (UniProt Q9Y6Q9). Description: SRC3 coactivator transcriptional activity inhibitors, primary screen, cell-based, luminescence (AID 588352).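 Note: 0% = DMSO-treated cells and 100% = gossypol-treated cells at 36 µM; higher means less SRC3-driven luciferase light from the GAL4 reporter.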 To be noted: HEK293 GAL4-SRC3 luciferase reporter, at 3.6 µM, stronger effect = higher value.
Chain of Nuclear receptor coactivator 3 (Homo sapiens) (Q9Y6Q9 whole entry, looked up, the tested form may be a part): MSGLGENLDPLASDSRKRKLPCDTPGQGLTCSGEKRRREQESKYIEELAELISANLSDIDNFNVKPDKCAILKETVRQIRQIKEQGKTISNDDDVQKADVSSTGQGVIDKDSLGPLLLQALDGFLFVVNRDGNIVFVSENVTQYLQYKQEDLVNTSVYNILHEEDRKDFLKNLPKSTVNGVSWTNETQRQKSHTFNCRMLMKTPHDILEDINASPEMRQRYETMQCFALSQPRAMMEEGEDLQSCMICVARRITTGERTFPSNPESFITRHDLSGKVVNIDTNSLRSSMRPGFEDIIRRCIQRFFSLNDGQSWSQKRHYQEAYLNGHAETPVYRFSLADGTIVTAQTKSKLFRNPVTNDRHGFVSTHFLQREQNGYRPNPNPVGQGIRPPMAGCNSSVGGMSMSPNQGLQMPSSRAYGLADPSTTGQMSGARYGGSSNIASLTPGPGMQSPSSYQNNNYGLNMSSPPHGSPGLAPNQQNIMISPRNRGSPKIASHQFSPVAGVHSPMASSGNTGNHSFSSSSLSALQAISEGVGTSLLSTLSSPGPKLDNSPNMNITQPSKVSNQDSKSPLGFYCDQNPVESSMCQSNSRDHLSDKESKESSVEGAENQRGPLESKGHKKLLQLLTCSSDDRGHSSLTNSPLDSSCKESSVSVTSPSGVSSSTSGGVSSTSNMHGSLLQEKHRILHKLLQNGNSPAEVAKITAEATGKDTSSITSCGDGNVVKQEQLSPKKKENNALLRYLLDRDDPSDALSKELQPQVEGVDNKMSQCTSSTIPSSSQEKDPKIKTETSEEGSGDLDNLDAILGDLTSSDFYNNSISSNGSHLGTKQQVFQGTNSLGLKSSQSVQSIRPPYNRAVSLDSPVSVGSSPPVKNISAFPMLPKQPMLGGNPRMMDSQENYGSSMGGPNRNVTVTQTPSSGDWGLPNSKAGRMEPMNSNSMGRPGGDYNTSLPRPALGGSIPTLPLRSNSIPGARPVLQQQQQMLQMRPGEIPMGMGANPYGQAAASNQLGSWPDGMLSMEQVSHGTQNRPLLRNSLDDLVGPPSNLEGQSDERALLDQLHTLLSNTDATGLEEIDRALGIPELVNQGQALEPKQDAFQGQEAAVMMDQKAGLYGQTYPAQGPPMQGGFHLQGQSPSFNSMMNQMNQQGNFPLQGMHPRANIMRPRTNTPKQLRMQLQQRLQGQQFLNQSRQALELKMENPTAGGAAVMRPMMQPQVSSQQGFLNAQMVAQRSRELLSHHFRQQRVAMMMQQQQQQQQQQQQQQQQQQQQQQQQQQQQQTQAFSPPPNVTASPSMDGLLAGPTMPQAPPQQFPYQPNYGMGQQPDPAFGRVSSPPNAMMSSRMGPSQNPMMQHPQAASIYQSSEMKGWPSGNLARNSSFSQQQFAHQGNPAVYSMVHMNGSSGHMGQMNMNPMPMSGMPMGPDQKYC
What is called inhibition is the relative decrease from the control value, in per cent. `CC12CCC(O)CC1CCC1C2CCC2(C)C(C(=O)CC(O)C(F)(F)F)CCC12` (stereo not given): the inhibition was 15.9%.

As to `COC1C(O)C(C)OC(OC2CCC3(C=O)C(CCC4C3CCC3(C)C(C5=CC(=O)OC5)CCC43O)C2)C1O` (stereo not given), the inhibition is 90.5% (active).

As for `OC(Cn1c2ccccc2c2ccccc21)C[n+]1ccccc1` (stereo not given), the inhibition is -8.77%.

With `COC(=O)[C@@H]1C(OC(=O)c2ccccc2)CC2CCC1N2C` (stereo not given in full), the inhibition was 14.1%.

In the case of `O=C(Cn1c(=O)n(CC2CS2)c2ccccc21)N1CCCCC1` (stereo not given), the inhibition was -25.5%.

In the case of `c1ccc2sc(N3CCNCC3)nc2c1`, the inhibition was -3.09%.

As to `CCOc1ccc(-c2cc(C)[n+](CCN(CC)CC)c(-c3ccc(OCC)cc3)c2)cc1`, the inhibition was 78% (active).

`CC(c1ccccc1)(c1ccccc1)c1ccncc1`: the inhibition is 16.2%.

As to `Cn1c(C(=O)N2CCC(C(=O)N3CCC4(CC3)OCCO4)CC2)cc2sccc21`, the inhibition is 6.98%.

Consider `CCC(C)(O)C(=O)OC1C(=O)OC2CC3C(C)=CC(=O)C(O)C3(C)C3C4(O)OCC23C1C(C)C4O` (stereo not given), for which the inhibition was 93.7% (active).

As for `COc1ccccc1CN1CCN(C(=O)Cc2ccccc2)CC1`, the inhibition was 2.02%.

In the case of `CC(=O)OC1C2(CC3N4C(=O)C5(CO)SSC4(CC31O)C(=O)N5C)OC(C)C(C)(C)C2=O` (stereo not given), the inhibition was 67.7% (active).

With `CN(C)CCN(CC1CCCN(Cc2ccccc2F)C1)C(=O)Cc1ccc(F)c(F)c1` (stereo not given), the inhibition is 3.08%.

In the case of `Fc1cccc(F)c1CN1CCN(Cc2c(F)cccc2F)CC1`, the inhibition was 28.2%.

In the case of `C=CC12CN(C)[C@@H]3C4CO[C@H](C[C@H]41)[C@]1(C(=O)Nc4ccccc41)[C@@H]32` (stereo not given in full), the inhibition is 4.33%.

Regarding `Cc1cccc(OP(=O)(Oc2cccc(C)c2)OC(c2ccccc2)C(F)(F)F)c1` (stereo not given), the inhibition was -1.86%.

Regarding `COP(=O)(OC)C(NC(=O)c1ccc(C)cc1)C(Cl)(Cl)Cl` (stereo not given), the inhibition is -4%.

For the compound `CCCCCCCCCCCCn1ccc(=N)cc1`, the inhibition was 76.9% (active).

On to `Cn1c(O)c(C=Nc2ccc3c(c2)CCC3)c(=O)n(C)c1=O`, for which the inhibition was -9.05%.

As for `CCOC(=O)C1CN(C)CCC1=O` (stereo not given), the inhibition is 21.1%.

On to `CN(C)P(=S)(Nc1ccccc1)C(Cl)(Cl)Cl` (stereo not given), for which the inhibition was 6.36%.

For the compound `COC(=O)C1=C(c2ccc(-c3ccccc3)c(F)c2)C[C@@H]2CC[C@H]1N2C(=O)NCc1ccc(F)cc1`, the inhibition is 9.01%.

Regarding `Cc1ccc(P(=S)(c2ccc(C)o2)N2CCOCC2)o1`, the inhibition was 6.64%.

As to `C[C@]12CC[C@H](O)C[C@H]1CC[C@@H]1C2CC[C@]2(C)[C@@H](C3=CC(=O)OC3)[C@@H](O)C[C@]12O` (stereo not given in full), the inhibition is 63.5% (active).

With `C[N+]1(C)CCOC(O)(c2ccc(-c3ccc(C4(O)C[N+](C)(C)CCO4)cc3)cc2)C1` (stereo not given), the inhibition was 20.3%.

On to `NC(=O)Cn1cc(C(=O)c2ccccc2F)c2ccccc21`, for which the inhibition was 10.3%.

As to `COc1ccc2[nH]c3c(c2c1)CCN[C@H]3C`, the inhibition was 7.99%.

With `CC1CCCN1CCC(C(N)=O)(c1ccccc1)c1ccccc1` (stereo not given), the inhibition was -21.2%.

On to `CNC(=S)N/N=C1\C2CN3CCN(C2)CC1(c1ccccc1)C3`, for which the inhibition is 8.65%.

Take `COc1cccc(OC)c1C(=O)NC(=S)N1C[C@H]2C[C@H](C1)c1cccc(=O)n1C2`: the inhibition is 19.2%.
